Seven compounds from PubChem BioAssay (NCI) can be followed below.

The panel holds about 83,000 compounds, 20% with a hit somewhere; the sample as a whole holds those more often.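 Testing used 96-well plates and a 48-hour single-concentration exposure. Example: -40 means 40% of the starting cells died.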 Unmarked numbers belong to inactive results. Calls of active or inactive are those of the source. How the source made its calls: active means growth percent below 10; inactive means the rest.

Assay in all cases: NCI-60 one-dose screen, 48 h (100 = growth as untreated, 0 = no growth, -100 = all killed)
Experiment [1] relates to NCI-H23 lung. The conditions noted are these: 10 µM unless noted.
The test system of experiment [2] is NCI-H226 lung. The conditions noted are these: 10 µM unless noted.
For experiment [3], the system named is NCI-H322M lung. The conditions noted are these: 10 µM unless noted.
Experiment [4] deals with HOP-62 NSCLC. The conditions noted are these: 10 µM unless noted.
Experiment [5] deals with NCI-H460 lung. Particulars: 10 µM unless noted.
Experiment [6] deals with HOP-92 NSCLC. The conditions noted are these: 10 µM unless noted.
Experiment [7] has as its system NCI-H522 lung. Particulars: 10 µM unless noted.
The subject of experiment [8] is A549/ATCC NSCLC. The conditions noted are these: 10 µM unless noted.
The subject of experiment [9] is 786-0 renal. Particulars: 10 µM unless noted.
For experiment [10], the system named is COLO 205 colon. Particulars: 10 µM unless noted.
For experiment [11], the system named is DU-145 prostate. The conditions noted are these: 10 µM unless noted.
The test system of experiment [12] is K-562 leukemia. The conditions noted are these: 10 µM unless noted.
For experiment [13], the system named is MALME-3M melanoma. The conditions noted are these: 10 µM unless noted.
Experiment [14] concerns MDA-MB-231 breast. The conditions noted are these: 10 µM unless noted.
Experiment [15] relates to RXF 393 renal. Particulars: 10 µM unless noted.
The test system of experiment [16] is SF-268 CNS. The conditions noted are these: 10 µM unless noted.
Experiment [17] has as its system SF-295 CNS. The conditions noted are these: 10 µM unless noted.
In experiment [18] the test system is SF-539 CNS. Particulars: 10 µM unless noted.
The test system of experiment [19] is UACC-257 melanoma. Particulars: 10 µM.
The test system of experiment [20] is M14 melanoma. Particulars: 10 µM unless noted.

As to `N/C(=N\c1nc2c(Cl)cccc2s1)C(Cl)(Cl)Cl`, the growth was 93.2% in experiment [1]; 107% in [2]; 0.236% (active) in experiment [3]; 40.8% in [4]; 24.2% in experiment [5]; 64.3% in experiment [6]. Further, the growth in experiment [7] is 89.1%; in experiment [8], 30%; in [9], 90.9%; in experiment [10], 51.9%; in experiment [11] it was 3.92% (active); in experiment [12] it was 91.3%. Further, the growth in experiment [13] is 104%; in experiment [14], 76.1%; in experiment [15] it was 55.2%; in [16], 81%; in experiment [17] it was 20.1%; in [18] it was 71.1%. Moreover, the growth was 90.7% in experiment [19] and 97.7% in experiment [20].

Take `Oc1ccc(CSc2nnc(-c3ccc(Cl)cc3)o2)c2cccnc12`: the growth was 27.6% in [1]; 60.2% in experiment [2]; 26.1% in experiment [3]; 21.5% in experiment [4]; 5.72% (active) in experiment [5]; 21.8% in experiment [6]. For the same compound, the growth in experiment [7] was 32%; in [8], 19.6%; in experiment [9], 27.9%; in experiment [10] it was 97.4%; in experiment [11], 31.8%; in experiment [12] it was 16.2%. Moreover, the growth in experiment [13] is 36.8%; in experiment [14], 52.1%; in [15], 52.2%; in experiment [16], 24.2%; in experiment [17] it was 5.94% (active); in [18] it was 17%. Also, the growth in [19] is 18.8%; in [20], 9.55% (active).

As to `CS(=O)(=O)c1nccc(-c2c(-c3ccc(F)c(OCc4ccccc4)c3)nc3sccn23)n1`, the growth in [1] is 98.4%; in experiment [2] it was 82.1%; in experiment [3] it was 22.3%; in experiment [4], 105%; in experiment [5], 43.5%; in experiment [6], -5.33% (active). Moreover, the growth in experiment [7] is 74.1%; in [8] it was 103%; in experiment [9] it was 80.5%; in [10], 106%; in experiment [11] it was -64% (active); in [12], 75.9%. The growth was 115% in experiment [13]; 93.1% in experiment [14]; 94.7% in experiment [15]; 104% in [16]; 98.5% in [17]; 95.1% in experiment [18]. Also, the figures for the growth in experiment [19] and in [20] were 17.8% and 51.7%, respectively.

For `CN(C)C(=O)C1=NC(CO)C(=O)N(c2ccc(Cl)cc2)N1` (stereo not given), the growth in [1] was 104%; in experiment [2], 105%; in [3], 98.6%; in experiment [4], 98.9%; in experiment [5] it was 104%; in experiment [6], 91.4%. Moreover, the growth in [7] is 97.1%; in [8], 99%; in experiment [9], 93.9%; in experiment [10], 105%; in [11] it was 107%; in [12], 109%. The growth in [13] is 101%; in [14], 97.9%; in [15], 120%; in experiment [16], 97.8%; in [17], 103%; in experiment [18] it was 95.8%. The figures for the growth in experiment [19] and in experiment [20] were 107% and 92.8%, respectively.

Regarding `COc1ccc(Cn2cc3c(c2-c2ccccc2)CCCc2cnoc2-3)cc1[N+](=O)[O-]`, the growth in experiment [1] is 74.8%; in [2], 66.6%; in experiment [3], 96.2%; in experiment [4] it was 68.6%; in experiment [5], 56.4%; in experiment [6], 62.7%. The growth is 58.2% in experiment [7]; 66.7% in experiment [8]; 87.6% in [9]; 46.8% in experiment [10]; 84.2% in experiment [11]; 17.8% in experiment [12]. For the same compound, the growth in experiment [13] is 60.5%; in experiment [14], 75.2%; in experiment [15] it was 49.6%; in experiment [16], 78.5%; in [17] it was 69.5%; in experiment [18], 70.5%. Besides, the growth in [19] is 75.3%; in experiment [20] it was 51%.

Take `COc1ccccc1/C=C/C(=O)c1nnn(-c2ccc(C(=O)O)cc2)c1C`: the growth was 87.6% in [1]; 94.7% in [2]; 92.1% in [3]; 110% in [4]; 96.1% in experiment [5]; 101% in experiment [6]. For the same compound, the growth in experiment [7] was 82.4%; in experiment [8] it was 90.3%; in [9], 93.2%; in [10], 110%; in [11], 80.4%; in experiment [12] it was 73.7%. Further, the growth was 86.8% in [13]; 98.7% in experiment [14]; 86.6% in experiment [15]; 87.5% in experiment [16]; 100% in experiment [17]; 91.4% in [18]. Besides, the results for the growth in [19] and in [20] were 81.5% and 77.8%, respectively.

For `O=C1Nc2ccc(Cl)cc2/C1=C/c1ccc(OCc2ccc(F)cc2)cc1`, the growth in [1] was 92.5%; in experiment [2] it was 96.4%; in experiment [3], 95.7%; in [4], 107%; in experiment [5], 97.7%; in experiment [6], 85.6%. For the same compound, the growth in [7] was 90.4%; in [8], 91.1%; in experiment [9], 98.4%; in [10], 99.4%; in experiment [11] it was 95.9%; in experiment [12], 78.4%. For the same compound, the growth is 102% in experiment [13]; 95.2% in [14]; 95.5% in experiment [15]; 92.7% in [16]; 99% in experiment [17]; 96% in experiment [18]. In addition, the growth was 96.6% in experiment [19] and 98.1% in experiment [20].
